Molecules are shown by their SMILES. Values joined by “and” are separate entries in the source; they are usually repeats but may differ in a detail not shown here. Identical values can stand only once. The panel holds about 79,000 compounds, 15% with a hit somewhere; the sample as a whole holds those more often. Some structures have more than one record in an assay (separate samples or runs), and their calls can disagree. Active and inactive are the calls of the source. No stated cut-off is given here; in the data, active means growth inhibition above about 70%; inactive means the rest.

We go through three compounds from PubChem BioAssay (NCI).

The nature of assay [1]: NCI Yeast Anticancer Drug Screen. Data for the rad50 strain (AID 155).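 Further: 0% = growth of vehicle-only cultures of the same strain.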 To be noted: S. cerevisiae rad50 strain growth inhibition, stronger effect = higher value. The procedure, abridged:
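Yeast carrying a defined DNA repair defect were exposed to test compounds, and growth was compared with vehicle-treated controls to give percent inhibition.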

A short description of assay [2]: NCI Yeast Anticancer Drug Screen. Data for the mec2-1 strain (AID 157). The settings on record: S. cerevisiae mec2-1 strain, stronger effect = higher value. In short, it runs like this:
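Readout is yeast growth inhibition, normalised to vehicle-treated controls, in the mec2-1 strain exposed to compound.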

A short description of assay [3]: NCI Yeast Anticancer Drug Screen. Data for the sgs1 mgt1 strain (AID 161).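 Further: 0% = growth of cultures given vehicle only.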 The settings on record: S. cerevisiae sgs1 mgt1 strain, stronger effect = higher value. In short, it runs like this:
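Percent growth inhibition was derived by comparing compound-exposed mutant yeast with vehicle-exposed cultures. The strain carries alterations in DNA damage repair.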

Assay [4] in a line: NCI Yeast Anticancer Drug Screen. Data for the cln2 rad14 strain (AID 165).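 Further: 0% = growth equal to vehicle treated cultures.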 The settings on record: S. cerevisiae cln2 rad14 strain, stronger effect = higher value. The procedure, abridged:
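Relative to vehicle controls, growth inhibition of compound-treated cln2 rad14 yeast was recorded.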

Assay [5] in a line: NCI Yeast Anticancer Drug Screen. Data for the bub3 strain (AID 167). To be noted: S. cerevisiae bub3 mutant strain, stronger effect = higher value. In short, it runs like this: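 Compounds were applied to a genetically altered yeast strain carrying a cell-cycle control defect. Growth inhibition was scored against vehicle-treated controls.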
Assay [6] in a line: NCI Yeast Anticancer Drug Screen. Data for the mlh1 rad18 strain (AID 175). The settings on record: S. cerevisiae mlh1 rad18 strain growth inhibition, stronger effect = higher value. In short, it runs like this:
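Test agents were incubated with a yeast strain of defined genotype (DNA damage repair defect). Inhibition of growth was derived by comparison with vehicle-exposed cultures.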

[7] abbreviates: at 5.0 µM (retest, dose inferred, filed as 0.5).
Setting [8] is: at 50.0 µM (retest, dose inferred, filed as 5.0).

For `O=C(CCN1CCN2c3ccccc3CCC2C1)c1ccc(F)cc1` (centres undefined), the growth inhibition in assay [1] (setting [7]) was 51% (inactive) and 17% (inactive); in assay [1] (setting [8]), 86% (active) and 98% (active); in assay [1] (at 50.0 µM) it was 95.7% (active) and 83.2% (active); in assay [2] (setting [7]) it was 63% (inactive) and 22% (inactive); in assay [2] (setting [8]) it was 88% (active) and 97% (active); in assay [2] (at 50.0 µM) it was 91.5% (active) and 43.5% (inactive). The growth inhibition is 74% (active) and -2% (inactive) in assay [3] (setting [7]); 96% (active) and 100% (active) in assay [3] (setting [8]); 97.2% (active) and 89.7% (active) in assay [3] (at 50.0 µM); 65% (inactive) and -5% (inactive) in assay [4] (setting [7]); 64% (inactive) and 98% (active) in assay [4] (setting [8]); 93.5% (active) and 22.4% (inactive) in assay [4] (at 50.0 µM). The growth inhibition is 60% (inactive) and 78% (active) in assay [5] (setting [7]); 84% (active) and 99% (active) in assay [5] (setting [8]); 97.8% (active) and 95.2% (active) in assay [5] (at 50.0 µM); 82% (active) and 40% (inactive) in assay [6] (setting [7]); 96% (active) and 99% (active) in assay [6] (setting [8]); 98.5% (active) and 45% (inactive) in assay [6] (at 50.0 µM).
As to `Clc1ccc(/C=C/c2ccccn2)c(Cl)c1`, the growth inhibition in assay [1] (setting [7]) was 3% (inactive); in assay [1] (setting [8]), 43% (inactive); in assay [1] (at 50.0 µM) it was -14.9% (inactive) and 12.1% (inactive); in assay [2] (setting [7]), -3% (inactive); in assay [2] (setting [8]), 12% (inactive); in assay [2] (at 50.0 µM) it was 6.2% (inactive) and 3.7% (inactive). The growth inhibition in assay [3] (setting [7]) is -2% (inactive); in assay [3] (setting [8]) it was 5% (inactive); in assay [3] (at 50.0 µM), -23.1% (inactive) and 58% (inactive); in assay [4] (setting [7]), -6% (inactive); in assay [4] (setting [8]), -4% (inactive); in assay [4] (at 50.0 µM), -0.55% (inactive) and 20.8% (inactive). Further, the growth inhibition in assay [5] (setting [7]) is 51% (inactive); in assay [5] (setting [8]), 10% (inactive); in assay [5] (at 50.0 µM), -9.75% (inactive) and 4% (inactive); in assay [6] (setting [7]), 1% (inactive); in assay [6] (setting [8]) it was 11% (inactive); in assay [6] (at 50.0 µM), -47.5% (inactive) and 31% (inactive).
Consider `Nc1nnc(/C=C/c2ccccc2)o1`, for which the growth inhibition in assay [1] (setting [7]) is 2% (inactive); in assay [1] (setting [8]), -22% (inactive); in assay [1] (at 50.0 µM), 19.5% (inactive); in assay [2] (setting [7]) it was 8% (inactive); in assay [2] (setting [8]), -21% (inactive); in assay [2] (at 50.0 µM), -21.6% (inactive). Moreover, the growth inhibition is -8% (inactive) in assay [3] (setting [7]); -9% (inactive) in assay [3] (setting [8]); -4.6% (inactive) in assay [3] (at 50.0 µM); 1% (inactive) in assay [4] (setting [7]); -4% (inactive) in assay [4] (setting [8]); 42.2% (inactive) in assay [4] (at 50.0 µM). In addition, the growth inhibition in assay [5] (setting [7]) is 1% (inactive); in assay [5] (setting [8]), -4% (inactive); in assay [5] (at 50.0 µM), -1.9% (inactive); in assay [6] (setting [7]), 7% (inactive); in assay [6] (setting [8]), 21% (inactive); in assay [6] (at 50.0 µM), -10.2% (inactive).
